Measured values reported in the supplement of paper PMC4466140.

Each binder was assayed against AgAbp1 (assay: SPOT peptide array binding signal intensity (averaged, normalized) (arbitrary units (background-subtracted, floor 0; scale differs between SH3 domains)); higher = stronger binding of the SH3 domain to the peptide).
Outline: (§1)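 Peptides were synthetic 15-mers on cellulose membranes, with every cysteine replaced by serine. They were incubated overnight at 4°C with GST-SH3 domains from four yeast species at 10 μg/ml in TBS-based blocking buffer. Binding signal, the replicate-averaged normalized and background-subtracted spot intensity, is in arbitrary units that differ between domains.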

Row | Binder | SPOT peptide array binding signal intensity
1 | RKNRAPPQRPRFNRD | 958

The binders below were run against AgBbc1 in the same assay as above.
Outline: as §1

Row | Binder | SPOT peptide array binding signal intensity
2 | RKNRAPPQRPRFNRD | 476

The binders below were run against AgBem1-D1 in the same assay as above.
Outline: as §1

Row | Binder | SPOT peptide array binding signal intensity
3 | RKNRAPPQRPRFNRD | 438

The binders below were run against AgBzz1-D1 in the same assay as above.
Outline: as §1

Row | Binder | SPOT peptide array binding signal intensity
4 | RKNRAPPQRPRFNRD | 256

These binders were tested against AgBzz1-D2 in the same assay as above.
Outline: as §1

Row | Binder | SPOT peptide array binding signal intensity
5 | RKNRAPPQRPRFNRD | 154

What follows are binders tested against AgCyk3 in the same assay as above.
Outline: as §1

Row | Binder | SPOT peptide array binding signal intensity
6 | RKNRAPPQRPRFNRD | 16

What follows are binders tested against AgFus1 in the same assay as above.
Outline: as §1

Row | Binder | SPOT peptide array binding signal intensity
7 | RKNRAPPQRPRFNRD | 501

Each binder was assayed against AgHof1 in the same assay as above.
Outline: as §1

Row | Binder | SPOT peptide array binding signal intensity
8 | RKNRAPPQRPRFNRD | 142

What follows are binders tested against AgHse1 in the same assay as above.
Outline: as §1

Row | Binder | SPOT peptide array binding signal intensity
9 | RKNRAPPQRPRFNRD | 631

Each binder was assayed against AgLsb1 in the same assay as above.
Outline: as §1

Row | Binder | SPOT peptide array binding signal intensity
10 | RKNRAPPQRPRFNRD | 230

The binders below were run against AgLsb4 in the same assay as above.
Outline: as §1

Row | Binder | SPOT peptide array binding signal intensity
11 | RKNRAPPQRPRFNRD | 131

Each binder was assayed against AgMyo5 in the same assay as above.
Outline: as §1

Row | Binder | SPOT peptide array binding signal intensity
12 | RKNRAPPQRPRFNRD | 6.5

These binders were tested against AgNbp2 in the same assay as above.
Outline: as §1

Row | Binder | SPOT peptide array binding signal intensity
13 | RKNRAPPQRPRFNRD | 3290

These binders were tested against AgRvs167 in the same assay as above.
Outline: as §1

Row | Binder | SPOT peptide array binding signal intensity
14 | RKNRAPPQRPRFNRD | 7

What follows are binders tested against AgSho1 in the same assay as above.
Outline: as §1

Row | Binder | SPOT peptide array binding signal intensity
15 | RKNRAPPQRPRFNRD | 37

The binders below were run against AgSla1-D1-D2 in the same assay as above.
Outline: as §1

Row | Binder | SPOT peptide array binding signal intensity
16 | RKNRAPPQRPRFNRD | 474

Each binder was assayed against AgSla1-D3 in the same assay as above.
Outline: as §1

Row | Binder | SPOT peptide array binding signal intensity
17 | RKNRAPPQRPRFNRD | 52

The binders below were run against CaAbp1-D1 in the same assay as above.
Outline: as §1

Row | Binder | SPOT peptide array binding signal intensity
18 | RKNRAPPQRPRFNRD | 924

What follows are binders tested against CaAbp1-D2 in the same assay as above.
Outline: as §1

Row | Binder | SPOT peptide array binding signal intensity
19 | RKNRAPPQRPRFNRD | 998

The binders below were run against CaBbc1 in the same assay as above.
Outline: as §1

Row | Binder | SPOT peptide array binding signal intensity
20 | RKNRAPPQRPRFNRD | 1240

These binders were tested against CaBem1-D1 in the same assay as above.
Outline: as §1

Row | Binder | SPOT peptide array binding signal intensity
21 | RKNRAPPQRPRFNRD | 65.5

The binders below were run against CaBzz1-D1 in the same assay as above.
Outline: as §1

Row | Binder | SPOT peptide array binding signal intensity
22 | RKNRAPPQRPRFNRD | 1760

Each binder was assayed against CaBzz1-D2 in the same assay as above.
Outline: as §1

Row | Binder | SPOT peptide array binding signal intensity
23 | RKNRAPPQRPRFNRD | 1020

The binders below were run against CaCyk3 in the same assay as above.
Outline: as §1

Row | Binder | SPOT peptide array binding signal intensity
24 | RKNRAPPQRPRFNRD | 342

The binders below were run against CaFus1 in the same assay as above.
Outline: as §1

Row | Binder | SPOT peptide array binding signal intensity
25 | RKNRAPPQRPRFNRD | 758

These binders were tested against CaHof1 in the same assay as above.
Outline: as §1

Row | Binder | SPOT peptide array binding signal intensity
26 | RKNRAPPQRPRFNRD | 0.75

The binders below were run against CaHse1 in the same assay as above.
Outline: as §1

Row | Binder | SPOT peptide array binding signal intensity
27 | RKNRAPPQRPRFNRD | 149

What follows are binders tested against CaLsb1 in the same assay as above.
Outline: as §1

Row | Binder | SPOT peptide array binding signal intensity
28 | RKNRAPPQRPRFNRD | 5.5

The binders below were run against CaLsb4 in the same assay as above.
Outline: as §1

Row | Binder | SPOT peptide array binding signal intensity
29 | RKNRAPPQRPRFNRD | 698

The binders below were run against CaMyo5 in the same assay as above.
Outline: as §1

Row | Binder | SPOT peptide array binding signal intensity
30 | RKNRAPPQRPRFNRD | 10.2

Each binder was assayed against CaNbp2 in the same assay as above.
Outline: as §1

Row | Binder | SPOT peptide array binding signal intensity
31 | RKNRAPPQRPRFNRD | 1750

The binders below were run against CaRvs167 in the same assay as above.
Outline: as §1

Row | Binder | SPOT peptide array binding signal intensity
32 | RKNRAPPQRPRFNRD | 31.5

These binders were tested against CaRvs167-3 in the same assay as above.
Outline: as §1

Row | Binder | SPOT peptide array binding signal intensity
33 | RKNRAPPQRPRFNRD | 53

The binders below were run against CaSho1 in the same assay as above.
Outline: as §1

Row | Binder | SPOT peptide array binding signal intensity
34 | RKNRAPPQRPRFNRD | 423

The binders below were run against CaSla1-D1-D2 in the same assay as above.
Outline: as §1

Row | Binder | SPOT peptide array binding signal intensity
35 | RKNRAPPQRPRFNRD | 1480

These binders were tested against CaSla1-D3 in the same assay as above.
Outline: as §1

Row | Binder | SPOT peptide array binding signal intensity
36 | RKNRAPPQRPRFNRD | 15

These binders were tested against ScAbp1 in the same assay as above.
Outline: as §1

Row | Binder | SPOT peptide array binding signal intensity
37 | RKNRAPPQRPRFNRD | 153

These binders were tested against ScBbc1 in the same assay as above.
Outline: as §1

Row | Binder | SPOT peptide array binding signal intensity
38 | RKNRAPPQRPRFNRD | 338

What follows are binders tested against ScBem1-D1 in the same assay as above.
Outline: as §1

Row | Binder | SPOT peptide array binding signal intensity
39 | RKNRAPPQRPRFNRD | 26

The binders below were run against ScBzz1-D1 in the same assay as above.
Outline: as §1

Row | Binder | SPOT peptide array binding signal intensity
40 | RKNRAPPQRPRFNRD | 162

Each binder was assayed against ScBzz1-D2 in the same assay as above.
Outline: as §1

Row | Binder | SPOT peptide array binding signal intensity
41 | RKNRAPPQRPRFNRD | 16.5

These binders were tested against ScCyk3 in the same assay as above.
Outline: as §1

Row | Binder | SPOT peptide array binding signal intensity
42 | RKNRAPPQRPRFNRD | 138

The binders below were run against ScFus1 in the same assay as above.
Outline: as §1

Row | Binder | SPOT peptide array binding signal intensity
43 | RKNRAPPQRPRFNRD | 293

These binders were tested against ScHof1 in the same assay as above.
Outline: as §1

Row | Binder | SPOT peptide array binding signal intensity
44 | RKNRAPPQRPRFNRD | 1.5

Each binder was assayed against ScHse1 in the same assay as above.
Outline: as §1

Row | Binder | SPOT peptide array binding signal intensity
45 | RKNRAPPQRPRFNRD | 1230

Each binder was assayed against ScLsb1 in the same assay as above.
Outline: as §1

Row | Binder | SPOT peptide array binding signal intensity
46 | RKNRAPPQRPRFNRD | 248

What follows are binders tested against ScLsb2 in the same assay as above.
Outline: as §1

Row | Binder | SPOT peptide array binding signal intensity
47 | RKNRAPPQRPRFNRD | 119

These binders were tested against ScLsb3 in the same assay as above.
Outline: as §1

Row | Binder | SPOT peptide array binding signal intensity
48 | RKNRAPPQRPRFNRD | 1430

Each binder was assayed against ScLsb4 in the same assay as above.
Outline: as §1

Row | Binder | SPOT peptide array binding signal intensity
49 | RKNRAPPQRPRFNRD | 53

These binders were tested against ScMyo3 in the same assay as above.
Outline: as §1

Row | Binder | SPOT peptide array binding signal intensity
50 | RKNRAPPQRPRFNRD | 22

Each binder was assayed against ScMyo5 in the same assay as above.
Outline: as §1

Row | Binder | SPOT peptide array binding signal intensity
51 | RKNRAPPQRPRFNRD | 14.5

What follows are binders tested against ScNbp2 in the same assay as above.
Outline: as §1

Row | Binder | SPOT peptide array binding signal intensity
52 | RKNRAPPQRPRFNRD | 4260

The binders below were run against ScPex13 in the same assay as above.
Outline: as §1

Row | Binder | SPOT peptide array binding signal intensity
53 | RKNRAPPQRPRFNRD | 88.8

The binders below were run against ScRvs167 in the same assay as above.
Outline: as §1

Row | Binder | SPOT peptide array binding signal intensity
54 | RKNRAPPQRPRFNRD | 238

Each binder was assayed against ScSho1 in the same assay as above.
Outline: as §1

Row | Binder | SPOT peptide array binding signal intensity
55 | RKNRAPPQRPRFNRD | 845

These binders were tested against ScSla1-D1-D2 in the same assay as above.
Outline: as §1

Row | Binder | SPOT peptide array binding signal intensity
56 | RKNRAPPQRPRFNRD | 1900

These binders were tested against ScSla1-D3 in the same assay as above.
Outline: as §1

Row | Binder | SPOT peptide array binding signal intensity
57 | RKNRAPPQRPRFNRD | 49

The binders below were run against SpAbp1-D1 in the same assay as above.
Outline: as §1

Row | Binder | SPOT peptide array binding signal intensity
58 | RKNRAPPQRPRFNRD | 917

Each binder was assayed against SpBbc1 in the same assay as above.
Outline: as §1

Row | Binder | SPOT peptide array binding signal intensity
59 | RKNRAPPQRPRFNRD | 54

Each binder was assayed against SpBzz1-D1 in the same assay as above.
Outline: as §1

Row | Binder | SPOT peptide array binding signal intensity
60 | RKNRAPPQRPRFNRD | 853

These binders were tested against SpBzz1-D2 in the same assay as above.
Outline: as §1

Row | Binder | SPOT peptide array binding signal intensity
61 | RKNRAPPQRPRFNRD | 9.75

Each binder was assayed against SpCyk3 in the same assay as above.
Outline: as §1

Row | Binder | SPOT peptide array binding signal intensity
62 | RKNRAPPQRPRFNRD | 10

Each binder was assayed against SpHof1 in the same assay as above.
Outline: as §1

Row | Binder | SPOT peptide array binding signal intensity
63 | RKNRAPPQRPRFNRD | 285

What follows are binders tested against SpHof1-2 in the same assay as above.
Outline: as §1

Row | Binder | SPOT peptide array binding signal intensity
64 | RKNRAPPQRPRFNRD | 16.2

These binders were tested against SpHof1-3 in the same assay as above.
Outline: as §1

Row | Binder | SPOT peptide array binding signal intensity
65 | RKNRAPPQRPRFNRD | 360

The binders below were run against SpHse1 in the same assay as above.
Outline: as §1

Row | Binder | SPOT peptide array binding signal intensity
66 | RKNRAPPQRPRFNRD | 367

The binders below were run against SpLsb1 in the same assay as above.
Outline: as §1

Row | Binder | SPOT peptide array binding signal intensity
67 | RKNRAPPQRPRFNRD | 154

The binders below were run against SpLsb4 in the same assay as above.
Outline: as §1

Row | Binder | SPOT peptide array binding signal intensity
68 | RKNRAPPQRPRFNRD | 793

Each binder was assayed against SpMyo1 in the same assay as above.
Outline: as §1

Row | Binder | SPOT peptide array binding signal intensity
69 | RKNRAPPQRPRFNRD | 15.5

These binders were tested against SpNbp2 in the same assay as above.
Outline: as §1

Row | Binder | SPOT peptide array binding signal intensity
70 | RKNRAPPQRPRFNRD | 726

What follows are binders tested against SpPex13 in the same assay as above.
Outline: as §1

Row | Binder | SPOT peptide array binding signal intensity
71 | RKNRAPPQRPRFNRD | 30

Each binder was assayed against SpRvs167 in the same assay as above.
Outline: as §1

Row | Binder | SPOT peptide array binding signal intensity
72 | RKNRAPPQRPRFNRD | 98.7

These binders were tested against SpSla1-D1-D2 in the same assay as above.
Outline: as §1

Row | Binder | SPOT peptide array binding signal intensity
73 | RKNRAPPQRPRFNRD | 61

These binders were tested against SpSla1-D3 in the same assay as above.
Outline: as §1

Row | Binder | SPOT peptide array binding signal intensity
74 | RKNRAPPQRPRFNRD | 7.5
